Measured values published in article doi:10.1101/2024.03.05.583629.

biological target: pT7_6His-AlfaTag-HOXD13 (human, UniProt P35453 263-343); experiment: PADIT-seq; settings: dsDNA, one strand shown
Sequence (P35453 263-343): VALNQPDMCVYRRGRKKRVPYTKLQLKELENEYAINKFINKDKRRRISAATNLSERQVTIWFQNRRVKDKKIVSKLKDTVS

Sequence	binding signal
CTCGAGGATATCAAGATCTGGCCTCGGCCTTTTATCCGGAACCTCTAGCTAGCCGACTCACTATAGGGATAATCGCCCTGAGCAAAGACC	0.939 ± 0.078 log2FC
CTCGAGGATATCAAGATCTGGCCTCGGCCGCCCAGTCGGAACCTCTAGCTAGCCGACTCACTATAGGGATAATCGCCCTGAGCAAAGACC	-0.955 ± 0.134 log2FC
CTCGAGGATATCAAGATCTGGCCTCGGCATTTTAACAGGAACCTCTAGCTAGCCGACTCACTATAGGGATAATCGCCCTGAGCAAAGACC	2.07 ± 0.0923 log2FC
CTCGAGGATATCAAGATCTGGCCTCGGCCTTTTAGCGGGAACCTCTAGCTAGCCGACTCACTATAGGGATAATCGCCCTGAGCAAAGACC	0.142 ± 0.0994 log2FC
CTCGAGGATATCAAGATCTGGCCTCGGCCTTTTACAAGGAACCTCTAGCTAGCCGACTCACTATAGGGATAATCGCCCTGAGCAAAGACC	3.37 ± 0.074 log2FC
CTCGAGGATATCAAGATCTGGCCTCGGCGCCCTAAAAGGAACCTCTAGCTAGCCGACTCACTATAGGGATAATCGCCCTGAGCAAAGACC	0.248 ± 0.0833 log2FC
CTCGAGGATATCAAGATCTGGCCTCGGCGACGTAAAAGGAACCTCTAGCTAGCCGACTCACTATAGGGATAATCGCCCTGAGCAAAGACC	0.404 ± 0.076 log2FC
CTCGAGGATATCAAGATCTGGCCTCGGCTCCTTAAAAGGAACCTCTAGCTAGCCGACTCACTATAGGGATAATCGCCCTGAGCAAAGACC	1.08 ± 0.104 log2FC
CTCGAGGATATCAAGATCTGGCCTCGGCGCTTTAAAAGGAACCTCTAGCTAGCCGACTCACTATAGGGATAATCGCCCTGAGCAAAGACC	1.94 ± 0.0663 log2FC
CTCGAGGATATCAAGATCTGGCCTCGGCCTTTTAATGGGAACCTCTAGCTAGCCGACTCACTATAGGGATAATCGCCCTGAGCAAAGACC	2.57 ± 0.0798 log2FC
CTCGAGGATATCAAGATCTGGCCTCGGCCTTTTAAGCGGAACCTCTAGCTAGCCGACTCACTATAGGGATAATCGCCCTGAGCAAAGACC	0.916 ± 0.0855 log2FC
CTCGAGGATATCAAGATCTGGCCTCGGCGCAATAAAAGGAACCTCTAGCTAGCCGACTCACTATAGGGATAATCGCCCTGAGCAAAGACC	2.76 ± 0.0728 log2FC
CTCGAGGATATCAAGATCTGGCCTCGGCCTTTTAGATGGAACCTCTAGCTAGCCGACTCACTATAGGGATAATCGCCCTGAGCAAAGACC	0.264 ± 0.0998 log2FC
CTCGAGGATATCAAGATCTGGCCTCGGCAGGGTAAAAGGAACCTCTAGCTAGCCGACTCACTATAGGGATAATCGCCCTGAGCAAAGACC	-0.13 ± 0.081 log2FC
CTCGAGGATATCAAGATCTGGCCTCGGCTGCATAAAAGGAACCTCTAGCTAGCCGACTCACTATAGGGATAATCGCCCTGAGCAAAGACC	1.39 ± 0.0891 log2FC
CTCGAGGATATCAAGATCTGGCCTCGGCAACATAAAAGGAACCTCTAGCTAGCCGACTCACTATAGGGATAATCGCCCTGAGCAAAGACC	1.52 ± 0.0783 log2FC
CTCGAGGATATCAAGATCTGGCCTCGGCGTTTTATGAGGAACCTCTAGCTAGCCGACTCACTATAGGGATAATCGCCCTGAGCAAAGACC	3.28 ± 0.127 log2FC
CTCGAGGATATCAAGATCTGGCCTCGGCGACTTAAAAGGAACCTCTAGCTAGCCGACTCACTATAGGGATAATCGCCCTGAGCAAAGACC	0.297 ± 0.0744 log2FC
CTCGAGGATATCAAGATCTGGCCTCGGCGTTTTATCAGGAACCTCTAGCTAGCCGACTCACTATAGGGATAATCGCCCTGAGCAAAGACC	2.41 ± 0.0928 log2FC
CTCGAGGATATCAAGATCTGGCCTCGGCAAAATAAAAGGAACCTCTAGCTAGCCGACTCACTATAGGGATAATCGCCCTGAGCAAAGACC	1.46 ± 0.0905 log2FC
CTCGAGGATATCAAGATCTGGCCTCGGCGCGCCGGCGGGAACCTCTAGCTAGCCGACTCACTATAGGGATAATCGCCCTGAGCAAAGACC	-1.04 ± 0.18 log2FC
CTCGAGGATATCAAGATCTGGCCTCGGCTACTTAAAAGGAACCTCTAGCTAGCCGACTCACTATAGGGATAATCGCCCTGAGCAAAGACC	0.982 ± 0.0923 log2FC
CTCGAGGATATCAAGATCTGGCCTCGGCGTTTTAATTGGAACCTCTAGCTAGCCGACTCACTATAGGGATAATCGCCCTGAGCAAAGACC	2.42 ± 0.0771 log2FC
CTCGAGGATATCAAGATCTGGCCTCGGCGAACTAAAAGGAACCTCTAGCTAGCCGACTCACTATAGGGATAATCGCCCTGAGCAAAGACC	-0.56 ± 0.0894 log2FC
CTCGAGGATATCAAGATCTGGCCTCGGCTTTTTAATCGGAACCTCTAGCTAGCCGACTCACTATAGGGATAATCGCCCTGAGCAAAGACC	1.1 ± 0.0911 log2FC
CTCGAGGATATCAAGATCTGGCCTCGGCATTTTATCAGGAACCTCTAGCTAGCCGACTCACTATAGGGATAATCGCCCTGAGCAAAGACC	2.32 ± 0.0735 log2FC
